# “And” between values parts separate entries of the source, which are not always exact repeats. Identical values can stand only once. Hit rate of the full screen: of about 6,400 compounds, about 610 (9.5%) were called active. The sample holds actives, similar compounds and a random draw of the others, so the mix is not that of the screen. Cut-off read from the data, not from the text of the source: active = activity change below about -70%; inconclusive = no clear call, values can overlap the other calls; inactive = above that. Where a structure was tested more than once in an assay, its records may differ in their call. Where a SMILES comes first, the peptide text is derived from it.
# Experiment: Toxoplasma gondii ME49Luc growth in HeLa cells, luciferase, no IFN-y, primary screen (AID 1259421)
# Details: T. gondii ME49Luc in HeLa, 72 h, stronger effect = lower value, concentration not given here
row,Compound,"activity change, negative = inhibition"
1,Clc1ccc(C2=CCCC3CCC2N3)cn1 (stereo unspecified),12.4% (inactive) and -82.3% (active)
2,COC(=O)[C@@H]1C[C@H](OC(C)=O)C(=O)[C@H]2[C@@]1(C)CC[C@H]1C(=O)O[C@H](c3ccoc3)C[C@]21C,11.7% (inactive) and 9.72% (inactive)
3,COc1ccc(C(=O)O)cc1OC,8.1% (inactive)
4,NC(=O)CN1C[C@H](O)CC1=O,-40.7% (inactive)
5,CN1C(=O)CN=C(c2ccccc2)c2cc(Cl)ccc21,-6.2% (inactive)
6,CC1(C)C(=O)[C@@H]2O[C@@H]2[C@@]2(C)C1C[C@@H](O)[C@]1(C)C2CC[C@@]2(C)[C@H](c3ccoc3)OC(=O)C3OC321 (stereo partly specified),20.5% (inactive)
7,CC[C@@H]1[C@@H](C)O[C@@](O)([C@@H](C)[C@H](O)[C@H](C)[C@H]2OC(=O)/C=C/C=C/[C@H](C)[C@H]([C@@H](C)[C@@H](O)[C@H](C)[C@@]3(O)C[C@@H](O[C@H]4C[C@H](O)[C@H](O)[C@H](C)O4)[C@H](CC)[C@@H](C)O3)OC(=O)/C=C/C=C/[C@H]2C)C[C@H]1O[C@H]1C[C@H](O)[C@H](O)[C@H](C)O1,-83.6% (active)
8,CNCC(O)c1ccc(O)cc1 (stereo unspecified),3.63% (inactive) and 14.9% (inactive)
9,COc1cc([C@@H]2c3cc4c(c(O)c3C[C@H]3COC(=O)[C@@H]32)OCO4)cc(OC)c1OC,-71.9% (active)
10,CC(C)(O)C(=O)Nc1ccc([N+](=O)[O-])c(C(F)(F)F)c1,5.88% (inactive)
11,Cc1nnc2n1-c1ccc(Cl)cc1C(c1ccccc1Cl)=NC2,18.7% (inactive)
12,C/C(=C\c1csc(C)n1)[C@@H]1C[C@@H]2O[C@@H]2CCC[C@H](C)[C@H](O)[C@@H](C)C(=O)C(C)(C)[C@@H](O)CC(=O)O1,-69.4% (inactive)
13,Cc1[nH]cnc1CCN,7.41% (inactive)
14,COc1ccc(/C=C/C(=O)CC(=O)/C=C/c2ccc(OC)c(OC)c2)cc1OC,2.29% (inactive)
15,CC(C)(C)c1cc(C=C(C#N)C#N)cc(C(C)(C)C)c1O,-90.8% (active) and -88.7% (active)
16,CCCn1c(C)c(C(=O)c2cccc3ccccc23)c2ccccc21,93.6% (inactive)
17,Cc1nccc2c1[nH]c1ccccc12,1.21% (inactive)
18,CCOC(=O)c1ncn2c1C1CCCN1C(=O)c1cc(OC)ccc1-2 (stereo unspecified),4.31% (inactive)
19,Oc1c(I)cc(I)cc1I,3.61% (inactive)
20,c1ccc2sc(C3(N4CCCC4)CCCCC3)cc2c1,3.78% (inactive)
21,CCC1C(C)=NN=C(c2ccc(OC)c(OC)c2)c2cc(OC)c(OC)cc21 (stereo unspecified),6.78% (inactive)
22,CC(=O)O[C@@H]1CC2C(C)(C)C(=O)C=C[C@]2(C)C2CC[C@]3(C)C(=CC(=O)O[C@H]3c3ccoc3)[C@@]21C (stereo partly specified),-83.5% (active)
23,O=c1[nH]c2ccc(Cl)cc2c(N[C@@H]2CN3CCC2CC3)c1-c1nc2ccccc2[nH]1,-83.1% (active)
24,C[C@]12C[C@H]3S[C@H]3C[C@@H]1CC[C@@H]1[C@@H]2CC[C@]2(C)[C@@H](O)CC[C@@H]12,-16.5% (inactive)
25,C=C1CC2C(CC[C@]3(C)C(=O)CCC23)[C@@]2(C)C=CC(=O)C=C12 (stereo partly specified),11.4% (inactive)
26,CC12CCC3C(CCC4C(=O)C(=O)CCC43C)C1CCC2=O (stereo unspecified),21.2% (inactive)

row,Compound,"activity change, negative = inhibition"
1,O=C(O)CCCCCCNC1c2ccccc2CCc2ccccc21,30.7% (inactive)
2,Fc1ccc(C(OCCN2CCN(C/C=C/c3ccccc3)CC2)c2ccc(F)cc2)cc1,-83.2% (active) and -79.9% (active)
3,Cc1nnc2n1-c1sc(CCC(=O)N3CCOCC3)cc1C(c1ccccc1Cl)=NC2,10% (inactive) and 7.36% (inactive)
4,Cc1nnc2ccc(-c3cccc(C(F)(F)F)c3)nn12,-56.7% (inactive) and -76.7% (active)
5,COC(=O)/C=C/C(=O)N[C@@H]1CC[C@@]2(O)[C@H]3Cc4ccc(O)c5c4[C@@]2(CCN3CC2CC2)[C@H]1O5,16.5% (inactive)
6,C/C(=C\C(N)C(=O)O)CP(=O)(O)O (stereo unspecified),-4.78% (inactive)
7,CCCC(C)(COC(N)=O)COC(N)=O,8.01% (inactive)
8,CN1C2CCC1CC(OC(c1ccccc1)c1ccc(Cl)cc1)C2 (stereo unspecified),-51.9% (inactive) and 41.6% (inactive)
9,CCCCCCC(=O)O[C@H]1CC[C@H]2[C@@H]3CCC4=CC(=O)CC[C@]4(C)[C@H]3CC[C@]12C,-77% (active)
10,C[C@]12CCC(=O)C=C1CC[C@@H]1[C@@H]2C(=O)C[C@]2(C)C(=O)CC[C@@H]12,8.66% (inactive)
11,NC(=O)CS(=O)C(c1ccccc1)c1ccccc1 (stereo unspecified),-1.56% (inactive)
12,COC1=CC(=O)OC(/C=C/c2ccccc2)C1 (stereo unspecified),9.89% (inactive)
13,O=C1CCC2(O)C3Cc4ccc(O)c5c4C2(CCN3CC2CC2)C1O5 (stereo unspecified),10.3% (inactive)
14,ClC=C(Cl)Cl,8.81% (inactive)
15,CCC(=O)O[C@H]1CCC2C3CCC4=CC(=O)CC[C@]4(C)C3CC[C@@]21C (stereo partly specified),-76.8% (active) and -88.9% (active)
16,O=C(O)CCCOc1ccc(Cl)cc1Cl,9.07% (inactive)
17,CC1=CC[C@@H]2[C@@H](C1)c1c(O)cc(CC#CCCCNS(C)(=O)=O)cc1OC2(C)C,17.8% (inactive)
18,COC[C@@H](NC(C)=O)C(=O)NCc1ccccc1,-51% (inactive)
19,C[C@]12CC[C@@H](O)C[C@@H]1CC[C@@H]1[C@@H]2CC[C@]2(C)C(=O)CC[C@@H]12,9.11% (inactive)
20,Cl/C=C\C[N+]12CN3CN(CN(C3)C1)C2,5.98% (inactive)
21,CN1CC[C@@H]2CN3CCc4cccc(c43)[C@@H]2C1,3.72% (inactive)
22,C[C@]12CC[C@H]3[C@@H](CC[C@]4(O)C[C@@H](O)CC[C@]34C=O)[C@@]1(O)CC[C@@H]2C1=CC(=O)OC1,-91% (active)
23,C[C@]12CCC3[C@@H](CC[C@@]45O[C@@H]4C(=O)C(C#N)C[C@]35C)C1CC[C@@H]2O (stereo partly specified),-74.3% (active)
24,CNc1ccccc1C(=O)O,-1.44% (inactive)
25,Oc1ccc2c(c1)[C@@]13CCCC[C@@]1(O)[C@@H](C2)N(CC1CCC1)CC3,18.4% (inactive)
26,CN1CCc2cc3c(cc2C1O)OCO3 (stereo unspecified),7.57% (inactive)

row,Compound,"activity change, negative = inhibition"
1,CC(N)Cc1c[nH]c2ccc(OCc3cccs3)cc12 (stereo unspecified),1.64% (inactive) and -1.85% (inactive)
2,CCCCCCCCCOc1ccc2[nH]cc(CCN)c2c1,7.94% (inactive)
3,CO[C@@H]1C(O)[C@H](O[C@H]2CC[C@@]3(C=O)[C@H](CC[C@@H]4[C@@H]3CC[C@]3(C)[C@@H](C5=CC(=O)OC5)CC[C@]43O)C2)OC(C)[C@@H]1O (stereo partly specified),-73.9% (active)
4,CC(=O)O[C@@H]1C[C@@]2(C)[C@H](c3ccoc3)C[C@H]3O[C@]32[C@]2(C)C(=O)C(=O)C3C(C)(C)C(=O)C=C[C@]3(C)C12 (stereo partly specified),-89.9% (active)
5,C[C@@H]1CC[C@@]2(OC1)O[C@H]1C[C@H]3[C@@H]4CC=C5C[C@H](O[C@@H]6O[C@@H](CO)[C@@H](O[C@@H]7O[C@@H](C)[C@H](O)[C@@H](O)[C@@H]7O)[C@H](O)[C@H]6O[C@@H]6O[C@@H](C)[C@H](O)[C@@H](O)[C@H]6O)CC[C@]5(C)[C@@H]4CC[C@]3(C)[C@@H]1[C@H]2C,-18.3% (inactive)
6,C[C@]12CC[C@H](O)C[C@@H]1CC[C@@H]1[C@H]2CC[C@]2(C)C(=O)CC[C@@H]12,6.71% (inactive)
7,COc1cccc2c1C(=O)c1c(O)c3c(c(O)c1C2=O)C[C@@](O)(C(=O)CO)C[C@@H]3O[C@H]1C[C@H](N2CCO[C@H](OC)C2)[C@H](O)[C@H](C)O1,-77.1% (active)
8,O=C1Nc2ccccc2C2(CCN(CCc3ccc(C(F)(F)F)cc3)CC2)O1,16.5% (inactive) and 18.9% (inactive)
9,C[N+]1(C)CCc2cc3c(cc2C1[C@@H]1OC(=O)c2c1ccc1c2OCO1)OCO3 (stereo partly specified),-1.51% (inactive) and 8.52% (inactive)
10,N[C@@H](Cc1ccc(O)cc1)C(=O)NCC(=O)NCC(=O)O (H-Tyr-Gly-Gly-OH),-5.06% (inactive)
11,C=C[C@H]1CN2CC[C@H]1C[C@@H]2[C@H](O)c1ccnc2ccccc12,-7.58% (inactive)
12,CN1C2C[C@H](OC(=O)[C@H](CO)c3ccccc3)C[C@@H]1[C@@H](O)C2,6.31% (inactive)
13,O=[N+]([O-])NC1=NCCN1Cc1ccc(Cl)nc1,8.16% (inactive)
14,OC12C3C4CC5C6C4C1C6C(C53)N2CCc1cccc(F)c1 (stereo unspecified),18.7% (inactive) and 6.8% (inactive)
15,C[C@]12CC/C(=N\OCCN)C[C@@H]1C(=O)C[C@@H]1[C@@H]2CC[C@]2(C)C(=O)CC[C@@H]12,14.1% (inactive)
16,CC(=O)OCC1=C(C(=O)O)N2C(=O)[C@@H](NC(=O)CCCC(N)C(=O)O)C2SC1.[Zn] (stereo partly specified),20.4% (inactive)
17,CCCCCCCCCCCCCC(=O)O[C@@H]1[C@@H](C)[C@@]2(O)[C@@H](C=C(CO)C[C@]3(O)C(=O)C(C)=C[C@@H]23)[C@@H]2C(C)(C)[C@]12OC(C)=O,-85.6% (active) and -84.7% (active)
18,NCCc1ccccn1,26.7% (inactive) and 12% (inactive)
19,N#CC(C#N)=NNc1cccc(Cl)c1,9.63% (inactive)
20,C[C@]12CC[C@@H](O)C[C@@H]1CC[C@@H]1[C@@H]2CC[C@]2(C)[C@@H](C(=O)CO)CC[C@@H]12,8.82% (inactive)
21,O=C1CCC[C@@H]2[C@@H]3CCCN4CCC[C@H](CN12)[C@@H]34,15.2% (inactive)
22,N[C@]1(C(=O)O)CC[C@@H](C(=O)O)C1 (racemic),3.76% (inactive)
23,CN1CCC2=C(C1)c1ccccc1Cc1ccccc12,3.96% (inactive)
24,C[C@]12CC[C@H]3[C@@H](CC[C@@]45O[C@@H]4C(=O)C(C#N)C[C@]35C)[C@@H]1CC[C@@H]2O (stereo partly specified),6.81% (inactive)

# — PubChem BioAssay AID1259421 (Broad Institute, 2018)
